This note sets out measurements from PubChem BioAssay (NCI).

Each structure is given as a SMILES string. Compounds without any hit were thinned out: in the full panel of roughly 83,000, 20% have a hit.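 In brief: 96-well plates, 48 h treatment, single concentration, percent growth endpoint.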 A number with no mark means an inactive call. Activity calls are given as the source filed them. How the source made its calls: active means growth percent below 10; inactive means the rest.

Some test systems named below: T-47D breast; BT-549 breast; MDA-MB-435 melanoma; SW-620 colon; MCF7 breast; HCT-116 colon; HCC-2998 colon; KM12 colon.
Experiment in all cases: NCI-60 one-dose screen, 48 h (100 = growth as untreated, 0 = no growth, -100 = all killed)
Common to all, as to conditions: 10 µM unless noted

As to `C#CCOc1cccc(Nc2ncnc3ccc(NC(=O)C=C)cc23)c1`, the growth in the assay with T-47D breast was 39%; in the assay with BT-549 breast, 19.5%; in the assay on MDA-MB-435 melanoma, 43.8%; with SW-620 colon it was 55.9%; with MCF7 breast it was 47.6%; with HCT-116 colon it was 32.8%. The growth in the assay with HCC-2998 colon is 84.6%; in the assay on KM12 colon it was 60.4%.
On to `CCSC(SCC)c1ccc(Cl)cc1`, for which the growth is 101% with T-47D breast; 112% in the assay on BT-549 breast; 97.4% in the assay on MDA-MB-435 melanoma; 99.3% with SW-620 colon; 104% with MCF7 breast; 108% in the assay on HCT-116 colon. Further, the growth is 92.3% in the assay with HCC-2998 colon and 114% in the assay with KM12 colon.
Turning to `c1csc(-c2ccc(CNc3c4ccccc4nc4ccccc34)cc2)c1`, the growth with T-47D breast is 71.9%; with BT-549 breast, 33.7%; in the assay on MDA-MB-435 melanoma it was -83.4% (active); with SW-620 colon, -72.2% (active); in the assay with MCF7 breast, -63% (active); with HCT-116 colon, -82.6% (active). The growth is -87.2% (active) in the assay on HCC-2998 colon and 26.3% in the assay with KM12 colon.
As for `CCNCCNc1cc(-c2ccc(C(F)(F)F)cc2)c(C#N)c2nc3ccccc3n12`, the growth is -59.4% (active) in the assay on T-47D breast; -73.9% (active) in the assay with BT-549 breast; -96.9% (active) in the assay with MDA-MB-435 melanoma; -73.7% (active) in the assay with SW-620 colon; -71.6% (active) in the assay with MCF7 breast; -95.4% (active) in the assay with HCT-116 colon. The growth in the assay on HCC-2998 colon was -99.6% (active); with KM12 colon it was -85.1% (active).
Consider `Nc1ncnc2c1C(c1ccc(Br)cc1)c1sc3c(F)cccc3c1O2` (stereo not given), for which the growth in the assay with T-47D breast is 74.9%; in the assay on BT-549 breast, 100%; in the assay on MDA-MB-435 melanoma it was 107%; in the assay on SW-620 colon, 94.5%; in the assay with MCF7 breast, 55.9%; in the assay with HCT-116 colon, 95%. In addition, the growth is 120% with HCC-2998 colon and 91.8% in the assay on KM12 colon.
For `COc1ccc(Cc2cnc(NC(=O)c3cc(C)oc3C)s2)cc1`, the growth is 31.8% in the assay with T-47D breast; 50.7% with BT-549 breast; 0.623% (active) in the assay on MDA-MB-435 melanoma; 27.9% in the assay with SW-620 colon; 21.6% in the assay with MCF7 breast; 25.1% in the assay with HCT-116 colon. For the same compound, the growth is 60.9% with HCC-2998 colon and 25.4% in the assay with KM12 colon.
Consider `COCCOc1cc2ncnc(N3CCN(c4cc(S(C)(=O)=O)c(C)cc4Cl)CC3)c2cc1OCCOC`, for which the growth with T-47D breast is 69.6%; in the assay on BT-549 breast, 91.4%; with MDA-MB-435 melanoma, 105%; with SW-620 colon, 110%; in the assay on MCF7 breast, 91.9%; in the assay with HCT-116 colon it was 103%. The growth was 100% in the assay with HCC-2998 colon and 93.2% in the assay with KM12 colon.
On to `CCCCCN1C(=O)/C(=c2\sc3n(c2=O)C2C(NN=3)N(CC)C(=O)N2CC)c2ccccc21` (stereo not given), for which the growth was 23.3% with T-47D breast; 19.5% with BT-549 breast; -60.1% (active) in the assay on MDA-MB-435 melanoma; -42.1% (active) with SW-620 colon; 12% in the assay with MCF7 breast; -72.1% (active) in the assay with HCT-116 colon. Also, the growth in the assay with HCC-2998 colon is -17.1% (active); in the assay on KM12 colon, -52.9% (active).
Turning to `Nc1ncnc2c1N=C(c1ccc(Br)cc1)CC(c1cccc(Nc3ccnc4cc(C(F)(F)F)ccc34)c1)N2` (stereo not given), the growth in the assay with T-47D breast was 68.6%; with BT-549 breast, 105%; with MDA-MB-435 melanoma, 38.3%; in the assay with SW-620 colon, 64.1%; in the assay on MCF7 breast, 22%; in the assay on HCT-116 colon, 32.8%. Besides, the growth is 67.2% in the assay with HCC-2998 colon and 60.2% with KM12 colon.
Regarding `COc1ccc(OC)c(/C=N/Nc2ncnc3c2c(C)nn3C)c1`, the growth in the assay on T-47D breast is 84.6%; in the assay on BT-549 breast it was 101%; in the assay with MDA-MB-435 melanoma, 105%; in the assay on SW-620 colon it was 107%; with MCF7 breast it was 85.2%; in the assay with HCT-116 colon, 109%. Besides, the growth is 102% in the assay with HCC-2998 colon and 103% in the assay on KM12 colon.
Consider `NC(=O)CSc1oc(-c2ccccc2)nc1S(=O)(=O)c1ccc(Br)cc1`, for which the growth is 57.8% in the assay on T-47D breast; 62.1% in the assay on BT-549 breast; 81% in the assay with MDA-MB-435 melanoma; 94.4% in the assay on SW-620 colon; 75% in the assay with MCF7 breast; 50.6% in the assay on HCT-116 colon. Also, the growth in the assay on HCC-2998 colon was 93.3%; in the assay with KM12 colon it was 89%.
Turning to `Cc1ccc(-c2nc(N3CCCNCC3)c3oc(-c4ccc(C)cc4)nc3n2)cc1`, the growth was -46% (active) in the assay with T-47D breast; 90.2% in the assay with BT-549 breast; 70.8% in the assay on MDA-MB-435 melanoma; -49.7% (active) with SW-620 colon; -64.8% (active) in the assay on MCF7 breast; 27.5% in the assay with HCT-116 colon. Besides, the growth with HCC-2998 colon was 40.9%; in the assay with KM12 colon it was 11.3%.
For `O=C1C(Cl)=C(Nc2ccc(S(=O)(=O)N3CCOCC3)cc2)C(=O)c2ccccc21`, the growth with T-47D breast was 69.8%; with BT-549 breast it was 45.9%; in the assay with MDA-MB-435 melanoma, 88.1%; in the assay on SW-620 colon, 32.5%; in the assay with MCF7 breast, 58.9%; with HCT-116 colon, 4.7% (active). The growth in the assay with HCC-2998 colon was 106%; in the assay with KM12 colon it was 64.5%.
`Oc1c(I)cc(I)cc1CNCCN(Cc1ccccn1)Cc1ccccn1`: the growth was -36% (active) in the assay on T-47D breast; -33.6% (active) with BT-549 breast; -66.6% (active) in the assay on MDA-MB-435 melanoma; -42.5% (active) with SW-620 colon; -6.6% (active) with MCF7 breast; -45.1% (active) with HCT-116 colon. The growth with HCC-2998 colon is -86.8% (active); with KM12 colon, -38.9% (active).
As to `CNC(=O)c1[nH]cc(-c2ccc(OC)cc2)c1-c1cc(OC)c2c(c1OC)OCO2`, the growth with T-47D breast is 92.3%; in the assay with BT-549 breast, 97.4%; in the assay with MDA-MB-435 melanoma it was 99.6%; with SW-620 colon, 103%; in the assay with MCF7 breast, 97.5%; in the assay on HCT-116 colon, 95.6%. For the same compound, the growth with HCC-2998 colon is 101%; with KM12 colon it was 104%.
